Assay results reported in PubChem BioAssay (NCI).
This is part of a sample that, as a whole, favours compounds with a hit. Of some 83,000 tested, about 20% had one in any assay.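 A percent growth of 40 corresponds to 60% growth inhibition; 0 means no net growth; -100 means all cells died. Active threshold: below 10.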 Unmarked numbers belong to inactive results. Activity calls are given as the source filed them.

System: T-47D breast
Test: NCI-60 one-dose screen, 48 h (100 = growth as untreated, 0 = no growth, -100 = all killed)
Conditions: 10 µM unless noted

In order of falling growth:
1. CCOC(=O)C1=C(NC)OCC1=O  110%
2. CCCCN[C@H]1CC[C@@]2(C)[C@@H](CC[C@@]3(C)[C@H]2[C@H](O)C[C@H]2/C(=C(\CCC=C(C)C)C(=O)OC)[C@@H](OC(C)=O)C[C@@]23C)[C@@H]1C  105%
3. NC(=O)CCC(C(=O)O)N1C(=O)c2ccc(O)cc2C1=O (stereo not given)  102%
4. COc1ccc(N2CCC(=O)NC2=S)cc1  102%
5. CCOC(=O)c1nc(Nc2ccc(NC(=O)Nc3ccc(F)cc3)cc2)c2ccccc2n1  99.2%
6. Cc1cccc(N2CCN(CC(O)COc3ccc(Cl)cc3)CC2)c1 (stereo not given)  94.4%
7. COc1ccc(-c2nc3c(c(-c4ccccc4)nn3-c3ccccc3)c(-c3ccc(N4CCOCC4)cc3)c2C#N)cc1  94.3%
8. OCCOCCN(Cc1ccccn1)Cc1cc(I)cc(I)c1O  93.9%
9. Cc1nc(N2CCOCC2)sc1S(N)(=O)=O  93%
10. CCN1CCN(Cc2cn(CC(=O)Nc3ccc4c(ccn4Cc4ccccc4)c3)nn2)CC1  91.1%
11. C1=CN2CC(c3ccccc3)=NNC2c2ccccc21 (stereo not given)  88.7%
12. COc1ccc2c(c1)[n+]([O-])c(C(=O)/C=C/C=C(\Cl)c1cc(OC)c(OC)c(OC)c1)c(C)[n+]2[O-]  87.1%
13. Clc1ccc(Sc2cnc(-c3ccccc3)o2)cc1  84.6%
14. O=Cc1ccc([N+](=O)[O-])s1  82.8%
15. O=C(/C=C/c1ccccc1)c1cccc(OCCCOc2cccc(C(=O)/C=C/c3ccccc3)c2)c1  72.1%
16. Cc1ccc(C2=Nc3c(N)ncnc3NC(c3ccc4c(c3)OCO4)C2)cc1 (stereo not given)  70.5%
17. COc1cc(-c2nc3cc(Cl)c(Cl)cc3[nH]2)ccc1OCC(=O)N=Nc1c(O)[nH]c2ccc([N+](=O)[O-])cc12  66.6%
18. C=CCc1c2c(c(OC)c3ccoc13)C(=O)/C(=C/c1ccccc1OC)O2  59.8%
19. O=[N+]([O-])C1C(c2ccccc2)C12c1ccccc1-c1ccccc12 (stereo not given)  57.6%
20. O=Nc1c(-c2c(O)[nH]c3ncccc23)[nH]c2ccccc12  49.1%
21. CN(C)CC(=O)Nc1ccc2ncnc(Nc3ccc(Oc4cccc(C(F)(F)F)c4)c(Cl)c3)c2c1  48.6%
22. CN(C)CCCn1c2c(c3ncccc3c1=O)C(=O)c1ccccc1-2  47.8%
23. COCCNC(=O)c1ccc(-c2nc3ccc4[nH]ncc4c3c3c2CCCC3)cc1  44.5%
24. O=C1Nc2ccccc2/C1=C\c1nc(-c2ccccc2)n2ccccc12  43.1%
25. Oc1c(Cl)cc(Cl)c2ccc(Cn3cc(-c4cc(F)cc(F)c4)nn3)nc12  40.4%
26. COC(=O)c1cc(-c2ccccc2)[nH]c1N/N=C/c1c(Cl)cccc1Cl  38.5%
27. Cc1nnc(-n2c(O)cc(=O)n(-c3ccccc3)c2=S)nc1/C=C/c1ccc(N(C)C)cc1  38%
28. O=C(/C=C/c1cn(-c2ccccc2)nc1-c1ccc([N+](=O)[O-])cc1)c1ccc(Cl)cc1  31.4%
29. COc1cc(OC)c2sc(-c3ccc(-n4cncc4-c4ccc(OC)c(OC)c4)cc3)nc2c1  29.7%
30. COc1cc2oc(-c3cccc(NC(=O)c4cccc(Br)c4)c3)cc(=O)c2c(OC)c1OC  27.7%
31. Cc1ccc2c(n1)C(=O)c1[nH]c3ccccc3c1C2=O  23.2%
32. O=S(=O)(Nc1ccc(Cl)cc1)c1ccc(-c2cnc(C3CC3)o2)cc1  22.6%
33. CO/N=C(/C)c1ccc(NC(=O)CSc2nnc(-c3ccncc3)n2-c2ccccc2)cc1  17.4%

In the case of `OCc1cccc(-c2ccc3ncc(-c4nc(NC5CC5)ncc4F)n3c2)c1`, the growth is reported as -2.9% (active).
With `O=C1/C(=C/c2ccc(Cl)cc2)COc2ccc(O)c(O)c21` the growth was -14.8% (active).
For `N#Cc1c(NC(=O)c2ccccc2)sc2c1CCC(=O)C2`, the growth was -24.8% (active).
In the case of `C=C(CNCCc1ccc(O)cc1)[C@@H]1CC[C@]2(CO)CC[C@]3(C)[C@H](CC[C@@H]4[C@@]5(C)CCC(NCCO)C(C)(C)[C@@H]5CC[C@]43C)[C@@H]12` (stereo not given in full), the growth is reported as -64.2% (active).
For `O=CC1(C2(C=O)c3ccccc3-c3ccccc32)c2ccccc2-c2ccccc21`, the growth was -51% (active).
For `COc1ccc(Cc2cc(-c3ccccc3)nn(Cc3ccccc3)c2=O)cc1OC`, the growth was 7.51% (active).

In the case of `CC(C)(C)[Si](C)(C)O[C@H]1C(=O)C=CN2CC=C[C@@H]12`, the growth is reported as 92% [100 µM].
